Source: PubChem BioAssay (several laboratories)
DAX1 inh – inhibitors of human orphan nuclear receptor DAX1 (NR0B1) | AID 504766 | inhibition, % at 6.75 µM | actives 0.99% (n = 340,000) | HEK293 Gal4-DAX1 luciferase reporter, luminescence | P51843;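 active = inhibition above the mean over all tested compounds plus 3 SD, cut at about 4.2% in these data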;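 also: 0% = DAX1-transfected cells with DMSO and 100% = empty-vector control cells with DMSO; inhibition shows as a rise in luminescence from relieved DAX1 repression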
FXN GAA850 act – frataxin GAA850 promoter activation | HEK293 lucGAA850 FXN promoter luciferase reporter, 24 h; percent of 10 µM SAHA response | activation, % at 6 µM | actives 0.56% (n = 360,000);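 active = activation above the average of all compounds screened plus 3 SD, cutoff fixed separately per campaign, cut at about 7.5% in these data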;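 also: 0% = DMSO wells and 100% = 10 µM SAHA wells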
HSF1 activator – increases HSF-1 driven luciferase reporter signal | activation, % at 9 µM | actives 1.7% (n = 300,000) | AID 504408 | NIH3T3-HGL HSF-1 luciferase reporter, MG132, 8 h; 100% = twice DMSO control signal;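 active = mean replicate activation of at least 50% with a set share of replicates each reaching 50%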;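 also: 0% = median of the neutral control wells and 100% = twice that signal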
HSF1 inhib – HSF1 inhibition. NIH3T3-HGL HSE-luciferase, MG132-induced, luminescence 8 h; active compounds read low. actives 0.77% (n = 300,000). activity change, negative = inhibition, % at 7.5 µM (by protocol). AID 2098;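 active = more than half of replicate wells show activity change below -50%, luminescence cut by over half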;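 also: luciferase reports HSF-1 transcriptional activity via heat shock element; 0% = median of DMSO wells and -100% = zero luminescence signal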
AHR activator – human AHR activation; P35869; AHR-responsive luciferase reporter cells, luminescence; activation, % at 5 µM; actives 2.5% (n = 320,000); in the data active = activation above about 47%;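 also: 0% = vehicle wells and 100% = reference agonist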
Target sequence (P35869 whole entry, looked up): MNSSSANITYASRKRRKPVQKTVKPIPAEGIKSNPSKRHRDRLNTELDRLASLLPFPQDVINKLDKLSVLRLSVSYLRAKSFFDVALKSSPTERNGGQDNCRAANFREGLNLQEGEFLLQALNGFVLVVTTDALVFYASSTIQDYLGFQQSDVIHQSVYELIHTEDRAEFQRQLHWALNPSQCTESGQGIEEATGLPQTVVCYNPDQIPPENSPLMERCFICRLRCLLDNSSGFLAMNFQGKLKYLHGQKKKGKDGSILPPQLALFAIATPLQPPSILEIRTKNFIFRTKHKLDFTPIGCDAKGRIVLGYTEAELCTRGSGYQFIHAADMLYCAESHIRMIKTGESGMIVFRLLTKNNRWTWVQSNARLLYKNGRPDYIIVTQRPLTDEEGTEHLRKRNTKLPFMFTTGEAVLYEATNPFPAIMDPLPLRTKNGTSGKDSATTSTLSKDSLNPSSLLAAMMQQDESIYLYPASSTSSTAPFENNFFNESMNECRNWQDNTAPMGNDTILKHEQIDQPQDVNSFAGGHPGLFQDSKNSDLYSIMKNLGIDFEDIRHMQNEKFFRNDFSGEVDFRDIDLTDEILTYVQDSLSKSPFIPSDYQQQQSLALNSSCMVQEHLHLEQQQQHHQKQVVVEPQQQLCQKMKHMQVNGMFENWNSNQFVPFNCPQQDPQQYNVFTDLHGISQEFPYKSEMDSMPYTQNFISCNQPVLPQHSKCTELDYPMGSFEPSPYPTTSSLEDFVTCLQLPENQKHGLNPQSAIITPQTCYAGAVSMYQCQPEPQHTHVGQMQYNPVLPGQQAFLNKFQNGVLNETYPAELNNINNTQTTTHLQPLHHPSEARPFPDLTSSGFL
* hit, by the source's call. In the library only some 5.4% were active in any assay of this set; here they are far more common.

What do the screens show for `NS(=O)(=O)c1cc(C(=O)OCC(=O)Nc2ccc(Cl)cc2[N+](=O)[O-])ccc1Cl`?
DAX1 inh: 1.7; FXN GAA850 act: 0.9; HSF1 activator: 3.5; HSF1 inhib: 0.1; AHR activator: 3.1

How did COC(=O)c1ccc(COc2ccccc2/C=C(\C#N)C(=O)Nc2c(C)cc(C)cc2C)cc1 do in these assays?
DAX1 inh: 2.5; FXN GAA850 act: -1.8; HSF1 activator: 93.2*; HSF1 inhib: 68.0; AHR activator: -1.5

What do the screens show for `Nc1nc2ccccc2n1S(=O)(=O)c1ccc(Cl)cc1`?
FXN GAA850 act: 2.3

What do the screens show for `COc1ccc(CNn2c(C)nc3ccccc3c2=O)cc1`?
DAX1 inh: -1.5; FXN GAA850 act: -0.5; HSF1 activator: 14.4; HSF1 inhib: 8.1; AHR activator: 70.2*

Results for COc1ccc(NC(=O)CN(C)S(=O)(=O)c2ccc(Br)s2)cc1OC ?
DAX1 inh: 0.5; FXN GAA850 act: 0.4; HSF1 activator: 55.1*; HSF1 inhib: 25.9; AHR activator: 5.4

Results for C(=N\N=C\c1cccnc1)/c1cccnc1 ?
DAX1 inh: 0.4; FXN GAA850 act: -1.6; HSF1 activator: 49.9; HSF1 inhib: 8.8; AHR activator: 17.4

Results for COc1ccccc1C1CC(=O)Nc2cc(C)c(C)cc21 (stereo not given) ?
DAX1 inh: -0.2; FXN GAA850 act: -5.0; HSF1 activator: 24.1; HSF1 inhib: -5.5; AHR activator: 22.5

What do the screens show for `Cc1cc(OC(=O)c2ccccc2C)c([N+](=O)[O-])c(=O)[nH]1`?
DAX1 inh: 0.0; FXN GAA850 act: 0.4; HSF1 activator: -4.3; HSF1 inhib: -7.5; AHR activator: 0.4

What do the screens show for `CC(=O)N/C(N)=N/c1nc2cc(C)ccc2o1`?
DAX1 inh: 1.8; FXN GAA850 act: 2.7; HSF1 activator: 44.6; HSF1 inhib: 17.9; AHR activator: 7.2

What do the screens show for `COc1ccc(C(CCN2CCOCC2)c2c(O)cc(OC)cc2OC)cc1` (stereo not given)?
DAX1 inh: 0.5; FXN GAA850 act: -0.8; HSF1 activator: -10.0; HSF1 inhib: -11.0; AHR activator: 0.2

How did Cc1nn(CCCC(=O)N2CCN(c3ccc(F)cc3)CC2)c(C)c1[N+](=O)[O-] do in these assays?
DAX1 inh: -0.7; FXN GAA850 act: 1.0; HSF1 activator: 3.2; HSF1 inhib: 1.7; AHR activator: 16.0

Results for COc1cccc(C2Nc3ccccc3C(=O)N2c2ccc(F)cc2)c1O (stereo not given) ?
DAX1 inh: 0.2; FXN GAA850 act: 2.8; HSF1 activator: 67.4*; HSF1 inhib: 32.1; AHR activator: -2.2

How did N#Cc1cnn2c(C(F)(F)F)cc(-c3ccccc3)nc12 do in these assays?
DAX1 inh: -0.2; FXN GAA850 act: 1.7; HSF1 activator: 1.8; HSF1 inhib: -5.7; AHR activator: 60.3*

Results for O=C(CSCc1ccc(Br)cc1)Nc1ccccc1C(=O)N1CCOCC1 ?
DAX1 inh: 0.9; FXN GAA850 act: -1.2; HSF1 activator: -15.4; HSF1 inhib: -4.4; AHR activator: -0.6

What do the screens show for `CCN1C(=O)Nc2cccc3cccc1c23`?
DAX1 inh: 4.8*; FXN GAA850 act: 2.9; HSF1 activator: 33.8; HSF1 inhib: 21.9; AHR activator: 1.0

Results for Cn1cccc1CNC(=O)Nc1ccc(Cl)cc1 ?
DAX1 inh: -0.1; FXN GAA850 act: 5.4; HSF1 activator: 25.1; HSF1 inhib: 5.5; AHR activator: 74.9*

What do the screens show for `Cc1sc(NC(=O)c2ccco2)nc1-c1ccccc1`?
DAX1 inh: 3.9; FXN GAA850 act: 4.8; HSF1 activator: 89.9*; HSF1 inhib: 38.8; AHR activator: 42.9

How did O=C(Nc1cccn2ncnc12)C(F)(F)F do in these assays?
DAX1 inh: 1.1; FXN GAA850 act: 1.6; HSF1 activator: 63.3*; HSF1 inhib: 19.1; AHR activator: 2.6

Results for COc1ccc(S(=O)(=O)NCCOc2ccc(Cl)cc2)cc1 ?
DAX1 inh: 0.9; FXN GAA850 act: 0.4; AHR activator: -0.9

How did CN(C(=O)c1ccc2nc(N)sc2c1)c1ccccc1 do in these assays?
DAX1 inh: -0.6; FXN GAA850 act: 0.7; HSF1 activator: 2.5; HSF1 inhib: -5.4; AHR activator: 22.2

What do the screens show for `CCOC(=O)Cc1csc(N/N=C/c2ccccc2)n1`?
DAX1 inh: -0.3; FXN GAA850 act: -3.3; HSF1 activator: -15.7; HSF1 inhib: -14.2; AHR activator: -11.4

How did COc1ccc(/C=C(/C#N)c2cccnc2)cc1OC do in these assays?
DAX1 inh: 1.2; FXN GAA850 act: 2.0; HSF1 activator: -16.7; HSF1 inhib: -21.8; AHR activator: 64.3*

What do the screens show for `COc1ccc(CC(=O)NNS(=O)(=O)c2ccc(F)cc2)cc1`?
DAX1 inh: 0.8; FXN GAA850 act: -1.3; HSF1 activator: -2.7; HSF1 inhib: -4.2; AHR activator: -0.5

How did C=CCn1c(SCC(=O)NC2CCCCC2)nc2ccccc2c1=O do in these assays?
DAX1 inh: -0.3; FXN GAA850 act: -0.6; HSF1 activator: 5.3; HSF1 inhib: -1.6; AHR activator: 0.2

What do the screens show for `Cc1ccc(C)c(NC2CCCCC2NS(=O)(=O)c2ccccc2)c1` (stereo not given)?
DAX1 inh: -0.1; FXN GAA850 act: 3.3; HSF1 activator: 83.4*; HSF1 inhib: 68.4; AHR activator: 2.2

How did O=C(NCc1ccc(F)cc1)C1CCCN(c2cnccn2)C1 (stereo not given) do in these assays?
DAX1 inh: 0.5; FXN GAA850 act: 0.2; HSF1 activator: 16.0; HSF1 inhib: 2.1; AHR activator: 52.5*

What do the screens show for `COc1ccc(N(C=O)C(C(=O)Nc2c(C)cccc2C)c2ccccc2)cc1` (stereo not given)?
DAX1 inh: 0.2; FXN GAA850 act: -0.7; HSF1 activator: 8.9; HSF1 inhib: -1.2; AHR activator: -0.3

What do the screens show for `Cc1ccc(-c2cc(-c3ccccc3Cl)[nH]n2)c(O)c1`?
DAX1 inh: 6.8*; FXN GAA850 act: 4.0; HSF1 activator: 37.6; HSF1 inhib: 47.2; AHR activator: 86.2*

How did O=C(Nc1nnc(-c2cccnc2)s1)c1cccs1 do in these assays?
DAX1 inh: -1.3; FXN GAA850 act: -3.2; HSF1 activator: 3.9; HSF1 inhib: 1.9; AHR activator: 14.9

How did COc1cccc(/C=C2\N=C(SC)SC2=O)c1OC do in these assays?
DAX1 inh: 0.9; FXN GAA850 act: -0.1; HSF1 activator: 55.8*; HSF1 inhib: 30.7; AHR activator: 1.6

What do the screens show for `COc1ccc(-c2csc(Nc3ncccc3C)n2)cc1OC`?
DAX1 inh: 0.2; FXN GAA850 act: 3.9; HSF1 activator: 15.6; HSF1 inhib: 0.6; AHR activator: -6.9

Results for COc1ccc(-n2c(Cc3cccn3C)nnc2SCC(=O)N2CCOCC2)cc1 ?
DAX1 inh: 0.2; FXN GAA850 act: 1.9; HSF1 activator: -6.1; HSF1 inhib: -4.6; AHR activator: -0.2

Results for COc1ccc(C(=O)NNC(=S)NC(=O)c2cccs2)cc1 ?
DAX1 inh: -1.1; FXN GAA850 act: 0.4; HSF1 activator: -72.5; HSF1 inhib: -74.4*; AHR activator: 4.8

What do the screens show for `COC(=O)c1ccc(C)c(-n2c(=O)n(Cc3ccccc3)c(=O)c3[nH]cnc32)c1`?
DAX1 inh: -0.7; FXN GAA850 act: 1.4; HSF1 activator: -12.1; HSF1 inhib: -5.5; AHR activator: -0.1
